Source: PubChem BioAssay (National Center for Advancing Translational Sciences (NCATS))
ALOX12 inhib – inhibitors of human 12-lipoxygenase (ALOX12); Potency, µM (titrated, usually from 57.1 µM), hits mostly inhibitors; purified 12-hLO, xylenol orange hydroperoxide absorbance; AID 1452; hit rate 0.12% among 150,000; further: nearly all actives have a fitted effect of over 55% in size
Target sequence (P18054 whole entry, looked up): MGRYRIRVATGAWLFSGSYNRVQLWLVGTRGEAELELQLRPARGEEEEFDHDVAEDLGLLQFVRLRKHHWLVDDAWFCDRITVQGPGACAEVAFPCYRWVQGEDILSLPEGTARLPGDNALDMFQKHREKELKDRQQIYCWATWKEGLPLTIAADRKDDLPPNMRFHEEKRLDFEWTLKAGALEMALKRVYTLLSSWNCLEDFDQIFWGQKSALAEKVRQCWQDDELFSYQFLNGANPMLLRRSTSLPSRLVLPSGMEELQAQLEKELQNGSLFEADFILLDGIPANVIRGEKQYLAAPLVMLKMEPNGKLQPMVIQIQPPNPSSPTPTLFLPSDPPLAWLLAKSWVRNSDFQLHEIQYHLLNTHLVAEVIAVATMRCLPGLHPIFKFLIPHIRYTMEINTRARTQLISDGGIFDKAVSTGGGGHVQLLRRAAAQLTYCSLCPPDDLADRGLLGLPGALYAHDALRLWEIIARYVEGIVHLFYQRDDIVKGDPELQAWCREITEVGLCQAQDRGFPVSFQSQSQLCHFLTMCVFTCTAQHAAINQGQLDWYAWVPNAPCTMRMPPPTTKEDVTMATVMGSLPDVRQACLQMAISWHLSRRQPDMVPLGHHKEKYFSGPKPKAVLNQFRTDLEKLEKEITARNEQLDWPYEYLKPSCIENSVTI
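Purified human 12hLO (150 nM final) was preincubated with compounds for 15 min at room temperature in 25 mM Hepes pH 7.0, 0.01% Triton X-100, then reacted with 40 uM arachidonic acid for 30 min. Hydroperoxide was detected with ferrous iron/xylenol orange.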
IMPase inh – cell-permeable inhibitors of inositol monophosphatase (IMPase); CHO-M1 cells, IP1 accumulation, HTRF TR-FRET ratio; inhibition (IP1 accumulation), % at 46.1 µM; P97697; 120,000 tested, under 10 active; active means well fitted curve in the direction sought with a large enough effect in the signal ratio, not every such curve was filed as active; inconclusive means small, poorly fitted or top-dose-only effect, or a change in a side signal; inactive means no such curve, though single readings can be large or run the other way; the % refers to the signal ratio;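 further: cells stimulated with carbachol in lithium chloride buffer; higher means more IMPase inhibition seen as more IP1 and lower FRET ratio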
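In this qHTS, compounds (final up to 46 uM) act on CHO-M1 cells that are then activated through the M1 receptor with carbachol, in pH 7.4 buffer containing 50 mM LiCl, for 30 min. IP1 accumulation is quantified by the IP-One immunoassay.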
PNC assembly inh – blocks assembly of the perinucleolar compartment. PC3M PTB-GFP, PNC prevalence imaging, 16 h; hits give low values. activity change (PNC), negative = inhibition, % at 10 µM. hit rate 3.1% among 140,000;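 active means readout at or below -70, meaning at least 70% loss of cells showing the perinucleolar compartment, a nuclear body marking cancer cells; inconclusive means readout between -30 and a set limit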
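Read-out is percentage of cells bearing a perinucleolar compartment, from automated 20x imaging of fixed, Hoechst-stained PC3M PTB-GFP cells. Cells were seeded 4 h, then exposed 16 h to compound (23 nl of library stock) in duplicate plates.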
15-hLO-2 inh – inhibitors of human 15-lipoxygenase 2 (ALOX15B) | purified 15hLO-2, xylenol orange hydroperoxide absorbance | AID 881 | Potency, µM (top dose mostly 57.1 µM), usual class: inhibitors | O15296 | hit rate 0.56% among 110,000; further: nearly all actives have a fitted effect of over 60% in size
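Enzyme 50 nM, AA 45 uM, 25 mM Hepes pH 7.5 + 0.01% Triton X-100; cpd preinc 15 min RT, rxn 90 min RT; stop/detect with 200 uM XO + 300 uM Fe(II) in 50 mM H2SO4, 30 min; A573/A405.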
IMPase Li cell – membrane-permeable IMPase blocker, potentiated with lithium | hit rate 0.35% among 210,000 | CHO-M1 cells, IP1 TR-FRET (IP-One), carbachol + lithium | Potency, µM (top dose mostly 59.4 µM), actives largely listed as inhibitors;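 further: IP1 builds up when IMPase is blocked and the TR-FRET signal falls; nearly all actives have a fitted effect of over 50% in size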
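Steps: plate 2000 CHO-M1 cells per well and culture 16–30 h; add compound and lithium; incubate 30 min, 37C; add d2-IP1 tracer and Eu cryptate anti-IP1 antibody in lysis buffer; read after 10 min at room temperature.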
A number is an active result; [ ] = another dose, or the depositor's remark. The entries come from a sample that favours hits as a whole. Unless noted, the call rests on the fitted dose curve; in most records, active means well fitted curve in the direction sought with a large enough effect; inconclusive means small, poorly fitted or top-dose-only effect, or another doubt; inactive means no such curve, though single readings can be large; an effect the other way counts as inactive or inconclusive.

`COC(=O)c1ccc(C2C(C(=O)OC(C)C)=C(C)N=C3SCCC(=O)N32)cc1` (stereo not given) gave ALOX12 inhib inactive, IMPase inh inactive, PNC assembly inh -90.0, 15-hLO-2 inh inactive and IMPase Li cell inactive.
`CCCC(CCC)C(=O)Nc1ccncc1` gave ALOX12 inhib inactive, IMPase inh inactive, PNC assembly inh inactive, 15-hLO-2 inh inactive and IMPase Li cell inactive.
Cc1ccc(N2CCN(C(=O)c3ccccc3Br)CC2)c(C)c1 was read as ALOX12 inhib inactive, IMPase inh inactive, PNC assembly inh inactive, 15-hLO-2 inh inactive and IMPase Li cell inactive.
Screening CC(C)NC(=O)c1onc(CSc2ccccc2F)c1C(=O)O returned ALOX12 inhib inactive, IMPase inh inactive, PNC assembly inh -84, 15-hLO-2 inh inactive and IMPase Li cell inactive.
Screening CC(O)CNCc1ccc(-c2ccccc2)cc1 (stereo not given) returned ALOX12 inhib inactive, IMPase inh inconclusive, PNC assembly inh inactive, 15-hLO-2 inh inactive and IMPase Li cell inactive.
O=C(NCc1ccccc1F)C1CCCN(C(=O)NC2CCCCC2)C1 (stereo not given) was read as ALOX12 inhib inactive, IMPase inh inactive, PNC assembly inh -124, 15-hLO-2 inh inactive and IMPase Li cell inactive.
CCc1ccc(N2CSC3=C(C#N)C(c4cccs4)CC(=O)N3C2)cc1 (stereo not given) was read as ALOX12 inhib inconclusive, IMPase inh inactive, PNC assembly inh inactive, 15-hLO-2 inh 20µM and IMPase Li cell inactive.
For COc1ccccc1N1CCN(S(=O)(=O)c2ccc3nc(-c4ccccc4)[nH]c3c2)CC1 the results were ALOX12 inhib inactive, PNC assembly inh -113 and IMPase Li cell inactive.
Screening O=C(O)CN=C1NC2(CCCCC2)Cc2ccccc21 returned ALOX12 inhib inactive, IMPase inh inactive, PNC assembly inh -100.0 and IMPase Li cell inactive.
Screening O=C(NC(=S)N1CCN(c2ccc([N+](=O)[O-])cc2)CC1)c1ccco1 returned IMPase Li cell inactive.
`CCOC(=O)c1c(C)nc2sc3c(c2c1-c1ccc(OC)cc1)NC(c1ccccc1)NC3=O` (stereo not given) gave ALOX12 inhib inactive, IMPase inh inactive, PNC assembly inh -83.2, 15-hLO-2 inh inactive and IMPase Li cell inconclusive.
`Cc1ccccc1NC(=S)NCc1ccc2[nH]c3c(c2c1)CCCC3` gave ALOX12 inhib 14.1µM, PNC assembly inh inactive and IMPase Li cell inactive.
Screening CN(Cc1ccccc1)Cc1nc2c([nH]1)c(=O)n(C)c(=O)n2C returned ALOX12 inhib inactive, IMPase inh inactive, PNC assembly inh -100 and IMPase Li cell inactive.
O=C(O)C1Cc2c([nH]c3ccccc23)C(c2coc3ccccc3c2=O)N1 (stereo not given) was read as IMPase Li cell inactive.
For C=CCN(CC=C)C(=O)C1CCC(C(=O)N(CC=C)CC=C)CC1 (stereo not given) the results were ALOX12 inhib inactive, IMPase inh inactive, PNC assembly inh -88, 15-hLO-2 inh inactive and IMPase Li cell inactive.
For O=C(N/C(=C/c1ccco1)C(=O)N1CCCC1)c1cccs1 the results were ALOX12 inhib inactive, IMPase inh inactive, PNC assembly inh -106 and IMPase Li cell inactive.
CCn1c2ccccc2c2cc(NC(=O)c3cc(OC)c(OC)c(OC)c3)ccc21 was read as ALOX12 inhib inactive, IMPase inh inactive, PNC assembly inh inconclusive, 15-hLO-2 inh inactive and IMPase Li cell inactive.
`O=C(c1ccccc1)N1CCCc2ccccc21` gave ALOX12 inhib inactive, IMPase inh inactive, PNC assembly inh inactive and IMPase Li cell inactive.
Screening Cn1c(NC(=O)c2ccccc2)c(-c2ccccn2)c(=O)c2ccccc21 returned ALOX12 inhib inactive, IMPase inh inactive, PNC assembly inh inactive, 15-hLO-2 inh inactive and IMPase Li cell 22µM.
For CCCCNc1nc(C)nc2c1nc(C)n2CCC the results were ALOX12 inhib inactive, 15-hLO-2 inh inactive and IMPase Li cell inactive.
Screening BrC/C=C/CBr returned ALOX12 inhib inactive, 15-hLO-2 inh inactive and IMPase Li cell inactive.
For Cc1cccc(NC(=O)CSc2ncnc3c2oc2ccccc23)c1 the results were ALOX12 inhib inactive, IMPase inh inactive, PNC assembly inh inactive, 15-hLO-2 inh inactive and IMPase Li cell inactive.
For Cc1ccccc1NC(=O)CSc1nnc(Cc2ccccc2)o1 the results were ALOX12 inhib inactive, IMPase inh inactive, PNC assembly inh -100 and IMPase Li cell inactive.
CCCCN(C(=O)Nc1ccc(Cl)cc1)C1CCN(C(C)=O)CC1 was read as ALOX12 inhib inactive, IMPase inh inactive, PNC assembly inh -95, 15-hLO-2 inh inactive and IMPase Li cell inactive.
`CCCCOc1ccc(Cl)cc1CSc1nnc(C)n1N` gave ALOX12 inhib inactive, IMPase inh inactive, PNC assembly inh -97.1, 15-hLO-2 inh inactive and IMPase Li cell inactive.
Screening Cc1ccc(C)c(OCCCC(=O)Nc2ccc(N3CCOCC3)cc2)c1 returned ALOX12 inhib inactive, IMPase inh inactive, PNC assembly inh -84, 15-hLO-2 inh inactive and IMPase Li cell inactive.
For CCOC(=O)c1[nH]c2c(c1Cc1ccccc1OC)C(=O)CC(c1ccc(OC)cc1)C2 (stereo not given) the results were IMPase inh inactive.
CCC1=C/C(=C/c2sc3ccccc3[n+]2CC)CC(C)(C)C1 was read as IMPase Li cell inactive.
`Fc1ccc(-n2c(-c3ccc4ccccc4n3)n[nH]c2=S)cc1Cl` gave IMPase Li cell 2.8µM.
Screening Cc1nc2ccccc2n1CC(O)COc1ccc(C(=O)O)cc1 (stereo not given) returned IMPase inh inactive.
`COC(=O)C/C=C/[C@@H](C)[C@@H](Cc1ccccc1Br)OC` gave IMPase Li cell inactive.
`CCNc1ncc2nc(CCc3ccccc3)c(=O)n(Cc3ccc(F)cc3)c2n1` gave 15-hLO-2 inh inactive and IMPase Li cell inactive.
For CC(=O)Nc1ccc(NC(=O)COC(=O)c2c(C)nn(-c3ccccc3)c2C)cc1 the results were ALOX12 inhib inactive, PNC assembly inh -83 and IMPase Li cell inactive.
`CN(C)c1ccc(C=Nc2ccccc2C(N)=O)cc1` gave ALOX12 inhib inactive, IMPase inh inactive, PNC assembly inh inactive, 15-hLO-2 inh inactive and IMPase Li cell inactive.
`Cc1ccc(C)c(NC(=O)CN(C)C(=O)[C@@H](NC(N)=O)C(C)C)c1` gave IMPase Li cell inactive.
